Test results from PubChem BioAssay.
Records with an inconclusive call do not appear. The source made the active and inactive calls.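 The calls were made as follows, unless noted: active = RAM network inhibition above 8.4% in each of two replicates, 3 SD over the compound average; inconclusive = above 8.4% inhibition in only one replicate; inactive = 8.4% inhibition or less in each replicate.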

Columns and labels:
[1] = Her2 expression decrease, cell viability multiplex – SKBR3 breast tumor cells, AlphaScreen, ATP viability, primary screen (AID 461;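 active = Her2 level under about 52% in both replicate screens, with viability over 70% of control, limit read from the data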;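 as to Her2 level: lower value means less Her2 protein in the cells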;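 as to viability: percent of carrier control wells set as 100% viability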); settings: SKBR3 Her2 protein level, 18-24 h, measured here: SKBR3 viability, ATP luminescence, at 10 µM
[2] = target: Receptor tyrosine-protein kinase erbB-2 (Homo sapiens) (UniProt P04626); assay: as above; settings: 18-24 h, at 10 µM, stronger effect = lower value
Chain of Receptor tyrosine-protein kinase erbB-2 (Homo sapiens) (P04626 whole entry, looked up): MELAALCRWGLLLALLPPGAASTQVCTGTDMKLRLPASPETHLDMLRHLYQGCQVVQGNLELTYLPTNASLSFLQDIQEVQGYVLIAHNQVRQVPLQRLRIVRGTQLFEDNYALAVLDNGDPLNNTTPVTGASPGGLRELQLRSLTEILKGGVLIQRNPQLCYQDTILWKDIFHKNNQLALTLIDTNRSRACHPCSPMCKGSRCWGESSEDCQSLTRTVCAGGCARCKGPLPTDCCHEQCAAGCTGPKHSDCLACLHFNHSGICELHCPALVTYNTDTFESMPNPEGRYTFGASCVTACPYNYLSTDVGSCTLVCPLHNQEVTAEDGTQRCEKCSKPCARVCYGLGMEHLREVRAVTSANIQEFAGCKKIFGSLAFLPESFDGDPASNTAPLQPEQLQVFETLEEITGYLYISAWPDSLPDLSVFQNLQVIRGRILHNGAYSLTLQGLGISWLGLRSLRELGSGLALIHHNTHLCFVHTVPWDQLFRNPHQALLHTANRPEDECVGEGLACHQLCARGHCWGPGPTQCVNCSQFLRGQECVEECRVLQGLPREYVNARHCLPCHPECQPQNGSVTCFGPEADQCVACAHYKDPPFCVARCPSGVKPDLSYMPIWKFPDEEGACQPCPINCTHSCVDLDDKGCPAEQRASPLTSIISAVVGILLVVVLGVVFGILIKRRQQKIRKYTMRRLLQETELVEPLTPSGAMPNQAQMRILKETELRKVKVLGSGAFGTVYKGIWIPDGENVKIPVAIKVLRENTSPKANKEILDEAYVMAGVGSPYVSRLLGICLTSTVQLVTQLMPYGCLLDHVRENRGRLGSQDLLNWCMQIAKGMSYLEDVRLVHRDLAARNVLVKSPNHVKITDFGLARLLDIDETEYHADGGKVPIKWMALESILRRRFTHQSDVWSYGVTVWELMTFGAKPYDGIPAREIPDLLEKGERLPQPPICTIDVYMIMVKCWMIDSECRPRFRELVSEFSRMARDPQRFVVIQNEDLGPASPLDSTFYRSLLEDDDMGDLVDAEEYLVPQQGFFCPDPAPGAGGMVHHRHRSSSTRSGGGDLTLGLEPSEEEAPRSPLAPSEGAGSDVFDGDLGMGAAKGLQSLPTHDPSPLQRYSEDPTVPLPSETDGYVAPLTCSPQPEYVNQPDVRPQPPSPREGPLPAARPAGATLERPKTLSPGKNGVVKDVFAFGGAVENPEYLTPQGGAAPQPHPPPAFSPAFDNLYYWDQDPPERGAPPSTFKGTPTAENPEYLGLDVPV

[3] = reduced viability of SK-BR-3 breast cancer cells – cell-based, 24 h, human, pilot screen (AID 572;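 active = viability at or below 10% of carrier control in both of two separate runs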;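 also: compound exposure lasted between 18 and 24 h rather than exactly 24 h; 100% = carrier-treated control wells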); settings: SK-BR-3 viability, CellTiter-Glo luminescence, at 10 µM, stronger effect = lower value
[4] = HUVEC growth inhibition – cell-based, human, primary screen (AID 575;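 active = viability at or below 30% in both replicate assays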;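 also: 100% = median of untreated cell wells with 0.1% DMSO on each plate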); settings: HUVEC proliferation, CellTiter-Glo luminescence, 72 h; at 10 µM; stronger effect = lower value
[5] = H69AR cell proliferation blockers – human, duplicate replicates, primary screen (AID 580;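 active = viability at or under a set limit in both replicates, limit being median viability minus 3 SD, cut at about 48% in these data, passing the limit was not always enough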;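 also: 100% = mean luminescence of untreated wells and 0% = no signal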); settings: H69AR lung tumor cells viability, ATP luminescence, 72 h; at 10 µM; stronger effect = lower value
[6] = MRP1 drug-resistance reversers in H69AR cells – cell-based, doxorubicin co-treatment, pilot screen (AID 601;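 active = viability loss from added drug above about 55%, and viability with drug at most 40%, in both replicates, limit read from the data, passing the limit was not always enough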); settings: CellTiter-Glo, 72 h, at 10 µM; for differential viability (reversal): stronger effect = higher value
[7] = yeast transport mutant growth inhibition pilot in 384-well plates, post-Golgi transport modulator project (AID 636; in the data active = inhibition above about 31%); settings: absorbance 615 nm, about 18 h, stronger effect = higher value
[8] = growth suppression of yeast trafficking mutant, preliminary HTS, modulators of trafficking downstream of Golgi apparatus project, 1536-format plate, OD 615 nm (AID 637; in the data active = inhibition above about 30%); settings: yeast transport mutant growth, absorbance 615 nm, 18 h; stronger effect = higher value
[9] = S. cerevisiae growth inhibition in permissive medium (OD615), pilot counter-assay for S. cerevisiae lifespan shortening project, permissive growth control (AID 705;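 active = growth inhibition above 25% in both replicates, a cutoff set 3 SD above the mean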); settings: OD615, 24 h, at 10 µM, stronger effect = higher value
[10] = S. cerevisiae growth inhibition in restrictive medium, OD615, pilot screen, restrictive growth control, yeast lifespan reduction project (AID 706;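 active = growth inhibition above a set limit, 3 SD over mean compound inhibition, in both replicates, cut at about 43% in these data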;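 also: modified DeaD lifespan yeast strain shifted to restrictive glucose medium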); settings: OD615, 48 h, at 10 µM, stronger effect = higher value
[11] = doxorubicin toxicity protection in MRP-1 cells – H69AR cells, CellTiter-Glo, duplicate, MRP-1 activator project, pilot screen (AID 807;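 active = viability increase at or above a cutoff of the median across tested compounds plus 3 SD, cut at about 8.5% in these data, passing the limit was not always enough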;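 also: compound pretreatment 18-22 h then 72 h combined with doxorubicin; 0% = doxorubicin alone and 100% = vehicle without doxorubicin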); settings: H69AR viability with doxorubicin, CellTiter-Glo luminescence; at 10 µM; stronger effect = higher value
[12] = viability of HCT116 without oncogenic beta-catenin – human colon tumor cells, pilot screen (AID 823;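 active = cell viability at or below a set limit in both duplicate runs, the limit being the all-compound median minus 4 SD, cut at about 23% in these data, passing the limit was not always enough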;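 also: 0% = wells killed by 20 µM Hyamine and 100% = untreated DMSO cell wells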); settings: HCT116 beta-catenin knockout viability, CellTiter-Glo, 60 h; at 10 µM; stronger effect = lower value
[13] = viability of PTEN-null HCT116 cells – cell-based, HCT116 clonal line, CellTiter-Glo, pilot screen (AID 824;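 active = viability at or below 27.92% in each of two runs, the all-compound median minus 4 SD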;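 also: 0% = 20 µM Hyamine control and 100% = vehicle cell control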); settings: HCT116 PTEN-deleted viability, 60 h, at 10 µM, stronger effect = lower value
[14] = RAM pathway blockade in budding yeast – dse1pr::URA3 reporter, 5-FOA selection, pilot screen (AID 869;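 active = inhibition over a set limit, the all-compound mean plus 3 SD, in both replicate runs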;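 also: 0% = DMSO wells with no growth and 100% = 10 µM 1-NA-PP1 with full growth; RAM network block rescues cells from 5-FOA so hits raise OD615 growth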); settings: S. cerevisiae dse1pr::URA3 5-FOA growth, OD615, 2 d; at 10 µM; stronger effect = higher value; strain carries analog-sensitive mutant Cbk1 kinase
[15] = RAM signaling pathway blockade in yeast – S. cerevisiae, Pdr1DBD-CYC8 efflux-inhibited sensitized strain, primary screen (AID 1298);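 also: 0% = DMSO untreated cells without growth and 100% = 10 µM 1-NA-PP1 full growth; higher means more yeast growth rescued from 5-FOA killing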; settings: S. cerevisiae cbk1-as DSE1-URA3 strain, 5-FOA growth OD615, 2 d; at 50 µM; stronger effect = higher value
[16] = H69AR cells + 2 uM doxorubicin, measured here: viability with 2 uM doxorubicin, stronger effect = lower value
[17] = H69AR cells, compound alone cytotoxicity

COC(=O)CN(c1ccc(OC)cc1)S(=O)(=O)c1ccc(OC)c(OC)c1
89.5%: viability [1]
85.3%: viability [6, 16]
inactive: Her2 level [2] 91% | viability [3] 89.5% | viability [4] 96.5% | viability [5] 88.1% | differential viability (reversal) ([6]; H69AR cells + 2 uM doxorubicin) 2.77% | inhibition [7] -0.78% | inhibition [8] -2.3% | growth inhibition [9] -13.7% | growth inhibition [10] -17% | viability increase [11] -1.06% | viability [12] 98.5% | viability [13] 99.5% | inhibition [14] 1.75% | RAM network inhibition [15] 4.96%
88.1%: viability [6, 17]

O=C(NCCc1c[nH]c2ccccc12)c1cnc2n(c1=O)CCS2
82%: viability [6, 17]
92%: viability [1]
inactive: Her2 level [2] 83% | viability [3] 92% | viability [4] 81.8% | viability [5] 82% | differential viability (reversal) ([6]; H69AR cells + 2 uM doxorubicin) -5.14% | inhibition [7] -3.07% | inhibition [8] 1.8% | growth inhibition [9] -5.46% | growth inhibition [10] 2.1% | viability increase [11] -3.94% | viability [12] 96.6% | viability [13] 95.7% | inhibition [14] 0.62% | RAM network inhibition [15] 6.77%
87.1%: viability [6, 16]

Cc1nc2c(-c3ccccc3)c(C)nn2c(C)c1CCC(=O)NCc1ccco1
101%: viability [1]
90.8%: viability [6, 17]
76.6%: viability [6, 16]
inactive: Her2 level [2] 100% | viability [3] 101% | viability [4] 88.2% | viability [5] 90.8% | differential viability (reversal) ([6]; H69AR cells + 2 uM doxorubicin) 14.2% | inhibition [7] -0.9% | inhibition [8] -2.5% | growth inhibition [9] -4.98% | growth inhibition [10] 5.46% | viability increase [11] -3.51% | viability [12] 98.9% | viability [13] 101% | inhibition [14] 1.4% | RAM network inhibition [15] 5.36%

CCOc1ccccc1N(CC(=O)N1CCCCCC1)S(C)(=O)=O
89.5%: viability [6, 16]
99.8%: viability [6, 17]
99%: viability [1]
inactive: Her2 level [2] 97% | viability [3] 99% | viability [4] 97.5% | viability [5] 99.8% | differential viability (reversal) ([6]; H69AR cells + 2 uM doxorubicin) 10.3% | inhibition [7] -1.3% | inhibition [8] 1.15% | growth inhibition [9] -4.37% | growth inhibition [10] -10.9% | viability increase [11] -1.33% | viability [12] 91.1% | viability [13] 99.4% | inhibition [14] 0.65% | RAM network inhibition [15] 3.99%

CCn1cc(C(=O)NCC2CCCO2)c(=O)c2cc(S(=O)(=O)N(C)C)ccc21 (stereo not given)
88.6%: viability [6, 17]
inactive: Her2 level [2] 113% | viability [3] 85.5% | viability [4] 105% | viability [5] 88.6% | differential viability (reversal) ([6]; H69AR cells + 2 uM doxorubicin) 5.47% | inhibition [7] -0.13% | inhibition [8] -3.83% | growth inhibition [9] -1.35% | growth inhibition [10] 1.3% | viability increase [11] -0.77% | viability [12] 101% | viability [13] 94.9% | inhibition [14] 2.33% | RAM network inhibition [15] 1.14%
83.1%: viability [6, 16]
85.5%: viability [1]

N#Cc1ccc(-c2csc(NC(=O)C3CC3)n2)cc1
inactive: Her2 level [2] 91% | viability [3] 95.5% | viability [4] 109% | viability [5] 91.9% | differential viability (reversal) ([6]; H69AR cells + 2 uM doxorubicin) 6.75% | inhibition [7] -2.93% | inhibition [8] 0.16% | growth inhibition [9] -18.1% | growth inhibition [10] -2.02% | viability increase [11] 3.47% | viability [12] 103% | viability [13] 88.9% | inhibition [14] 2.53% | RAM network inhibition [15] 4.29%
85.1%: viability [6, 16]
95.5%: viability [1]
91.9%: viability [6, 17]

CCc1cccc(NC(=O)CCc2nc(-c3cccs3)no2)c1
85.1%: viability [6, 16]
inactive: Her2 level [2] 107% | viability [3] 108% | viability [4] 95.4% | viability [5] 101% | differential viability (reversal) ([6]; H69AR cells + 2 uM doxorubicin) 15.6% | inhibition [7] -3.47% | inhibition [8] -0.98% | growth inhibition [9] -1.88% | growth inhibition [10] -1.74% | viability increase [11] -1.34% | viability [12] 95.6% | viability [13] 97.6% | inhibition [14] 0.515% | RAM network inhibition [15] -1.4%
108%: viability [1]
101%: viability [6, 17]

O=C(O)c1ccc(-c2ccc(O)c(F)c2)cc1
88.6%: viability [6, 16]
inactive: Her2 level [2] 167% | viability [3] 94% | viability [4] 92.8% | viability [5] 82.9% | differential viability (reversal) ([6]; H69AR cells + 2 uM doxorubicin) -5.75% | inhibition [7] -0.4% | inhibition [8] 1.5% | growth inhibition [9] -8.37% | growth inhibition [10] 12.1% | viability increase [11] -2.66% | viability [12] 99.3% | viability [13] 97.4% | inhibition [14] -0.17% | RAM network inhibition [15] -2.4%
82.9%: viability [6, 17]
94%: viability [1]

O=C(c1ccc(Cl)s1)N1CCN(c2nc3ccccc3s2)CC1
inactive: Her2 level [2] 78% | viability [3] 84% | viability [4] 69.4% | viability [5] 85.9% | differential viability (reversal) ([6]; H69AR cells + 2 uM doxorubicin) -0.215% | inhibition [7] -3.47% | inhibition [8] 2.5% | growth inhibition [9] 3.6% | growth inhibition [10] -3.27% | viability increase [11] 0.2% | viability [12] 81% | viability [13] 83.7% | inhibition [14] 2.66% | RAM network inhibition [15] 2.18%
85.9%: viability [6, 17]
84%: viability [1]
86.1%: viability [6, 16]

CC1CCc2nn(CC(=O)NCCN3CCCCC3C)cc2C1 (stereo not given)
85%: viability [1]
92.6%: viability [6, 16]
inactive: Her2 level [2] 104% | viability [3] 85% | viability [4] 103% | viability [5] 90% | differential viability (reversal) ([6]; H69AR cells + 2 uM doxorubicin) -2.58% | inhibition [7] -2.18% | inhibition [8] 0.83% | growth inhibition [9] 0.05% | growth inhibition [10] -11% | viability increase [11] -1.56% | viability [12] 101% | viability [13] 98.5% | inhibition [14] 2.96% | RAM network inhibition [15] 1.89%
90%: viability [6, 17]
